# Experimental data: PMC5540273 (PLoS ONE, 2017)
# How the values were obtained:
# BIKE = system: T1, BIKE
# T1 construct: gene BMP2K
# BRK = system: T2, BRK
# T2 construct: gene PTK6
# 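Note: kd values determined as follow-up on hits from a single-replicate KINOMEscan panel screen.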
structure (smiles),measurement,setting,value
O=S(=O)(c1ccc(-c2ccnc3[nH]ccc23)cc1)N1CCCC1 [GSK846226],Kd,BIKE,7.2 µM
Cc1ccc(NC(=O)Nc2cccc(C(F)(F)F)c2)cc1 [GSK955403],Kd,BMPR1A,> 10 µM
O=C1NC(=O)C(N2CCc3ccccc32)=C1c1ccccc1Cl [SB-373598],Kd,BMPR2,> 10 µM
NC(=O)c1nnc2ccccc2c1N,Kd,BMX,> 10 µM
O=C(O)COc1ncnc2cc(-c3ccc4[nH]ncc4c3)sc12,Kd,BRK,> 10 µM
Cc1c(O)cccc1Nc1ccnc2ccc(C(F)(F)F)cc12.Cl [GW466413],Kd,BRK,0.19 µM
Cl.Oc1ccc(-c2nc(-c3ccccc3)[nH]c2-c2ccncc2)cc1 [SB-428218],Kd,BUB1,0.56 µM
CN(C)CCN(C)C(=O)c1cc(-c2ccncc2)c(-c2ccc(Cl)c(O)c2)o1.Cl.Cl [SB-710397],Kd,BUB1,0.39 µM
